Here are results for 21 molecules from PubChem BioAssay (EPA / NIEHS).

Assay [1] is described as follows: BSK_hDFCGF_SRB: Viability Assessment in the BioMAP Diversity Plus: hDFCGF Assay (AID 2283061).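 Also: cells exposed to compound for 24 h before the read.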 The note with it: primary human foreskin fibroblasts. In short, it runs like this: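 Cells were dosed with test chemical, cultured 24 h, fixed with 10% TCA, then stained with 0.1% SRB and read at 560 nm. The fibroblasts were human foreskin primary cells, and DMSO served as baseline.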

Read-out in assay [2]: TIMP metallopeptidase inhibitor 1 (TIMP1), TIMP1 (gene 7076)
The experiment in a line: BSK_hDFCGF_TIMP1: BioMAP Diversity Plus: hDFCGF Assay for TIMP metallopeptidase inhibitor 1 (TIMP1) Biomarker Activity (AID 2283062). The note with it: primary human foreskin fibroblasts; actives raise or lower the signal. In short, it runs like this:
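Fibroblasts from human foreskin are treated with test chemical and harvested at 24 h. TIMP-1 is quantified by ELISA, and gain or loss of signal is scored against DMSO.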

Read-out in assay [3]: Monokine induced gamma interferon (MIG), CXCL9 (gene 4283)
The experiment in a line: BSK_hDFCGF_MIG: BioMAP Diversity Plus: hDFCGF Assay for Monokine induced gamma interferon (MIG) Biomarker Activity (AID 2283063). To be noted: primary human foreskin fibroblasts; actives raise or lower the signal. The method in brief: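 MIG signal, determined by ELISA, reflects 24 h chemical exposure of human skin primary fibroblasts. DMSO serves as negative control and baseline.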

Read-out in assay [4]: Matrix Metallopeptidase 1 (MMP1), MMP1 (gene 4312)
The assay can be described thus: BSK_hDFCGF_MMP1: BioMAP Diversity Plus: hDFCGF Assay for Matrix Metallopeptidase 1 (MMP1) Biomarker Activity (AID 2283064). The note with it: primary human foreskin fibroblasts; actives raise or lower the signal. The method in brief: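 ELISA read-out of MMP1 from human foreskin fibroblasts (primary skin cells), 24 h post-dose. Gain or loss of signal was fitted bidirectionally versus DMSO negative control; cytotoxicity was checked by SRB in parallel cultures.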

Read-out in assay [5]: Vascular cell adhesion molecule 1 (VCAM1), VCAM1 (gene 7412)
The experiment in a line: BSK_hDFCGF_VCAM1: BioMAP Diversity Plus: hDFCGF Assay for Vascular cell adhesion molecule 1 (VCAM1) Biomarker Activity (AID 2283065).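 As to AC50: VCAM-1 protein level quantified by ELISA after 24 h chemical exposure.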 The note with it: primary human foreskin fibroblasts; actives raise or lower the signal. The method in brief:
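Cells are dosed, cultured for 24 h, then VCAM-1 is quantified by ELISA; signal increases and decreases are both fitted relative to DMSO.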

Read-out in assay [6]: Plasminogen activator inhibitor-1 (PAI1), SERPINE1 (gene 5054)
The assay can be described thus: BSK_hDFCGF_PAI1: BioMAP Diversity Plus: hDFCGF Assay for Plasminogen activator inhibitor-1 (PAI1) Biomarker Activity (AID 2283066). To be noted: primary human foreskin fibroblasts; actives raise or lower the signal. In short, it runs like this:
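Fibroblasts from human foreskin were treated with test chemical. After 24 h, PAI-1 was measured by ELISA. Activity was fitted in both directions relative to DMSO.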

Read-out in assay [7]: Intercellular Adhesion Molecule 1 (ICAM1), ICAM1 (gene 3383)
The experiment in a line: BSK_KF3CT_ICAM1: BioMAP Diversity Plus: KF3CT Assay for Intercellular Adhesion Molecule 1 (ICAM1) Biomarker Activity (AID 2283067). The note with it: primary human keratinocytes with fibroblasts; actives raise or lower the signal. In short, it runs like this:
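Dose the keratinocyte/fibroblast co-culture, wait 24 h, measure ICAM-1 by ELISA, then fit increases or decreases against DMSO. Cytotoxicity is checked in parallel cultures by SRB total-protein staining.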

Read-out in assay [8]: Interferon-gamma inducible Protein 10 (IP10), CXCL10 (gene 3627)
The experiment in a line: BSK_KF3CT_IP10: BioMAP Diversity Plus: KF3CT Assay for Interferon-gamma inducible Protein 10 (IP10) Biomarker Activity (AID 2283068). The note with it: primary human keratinocytes with fibroblasts; actives raise or lower the signal. In short, it runs like this: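 Signal is secreted/surface IP-10 by ELISA in a human primary skin co-culture of keratinocytes and foreskin fibroblasts, taken 24 h post-dosing; DMSO served as negative control.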

A short description of assay [9]: BSK_KF3CT_SRB: Viability Assessment in the BioMAP Diversity Plus: KF3CT Assay (AID 2283069).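 Also: total protein by sulforhodamine B staining as a cytotoxicity measure; read 24 h after compound addition; fitted for both signal gain and loss against DMSO baseline.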 The note with it: primary human keratinocytes with fibroblasts. The method in brief:
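SRB read-out at 560 nm (0.1% stain, TCA-fixed cells) gauges overt cytotoxicity in a human skin keratinocyte–fibroblast co-culture 24 h post-dosing. Signal change was fitted bidirectionally relative to DMSO control.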

Read-out in assay [10]: Interleukin-1 alpha (IL1a), IL1A (gene 3552)
The assay can be described thus: BSK_KF3CT_IL1a: BioMAP Diversity Plus: KF3CT Assay for Interleukin-1 alpha (IL1a) Biomarker Activity (AID 2283070). The note with it: primary human keratinocytes with fibroblasts; actives raise or lower the signal. The method in brief: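 Primary skin co-culture (keratinocytes, foreskin fibroblasts), 24 h exposure; ELISA for IL-1a; bidirectional curve fit vs DMSO.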

Structures are written as SMILES. Calls of active or inactive are those of the source. The calls were made as follows: active = hit-call score of the fitted dose curve at least 0.9, where 1 is the maximum; inactive = score below 0.9.

In the case of `CC(CO)OC(C)CO` (stereo not given) (tested in a mixture with another compound), the result in [1], in assay [2], in assay [3], in assay [4], in assay [5] and in assay [6] was inactive. The result in [7], in [8], in assay [9] and in assay [10] was inactive.

Turning to `Cc1cccc(C)c1O`, the outcome in assay [1], in assay [2], in [3], in assay [4], in [5] and in [6] was inactive. For the same molecule, the outcome in [7], in assay [8], in assay [9] and in [10] was inactive.

Turning to `CNC(=O)[C@H]1O[C@@H](n2cnc3c(NCc4cc(Cl)ccc4OCc4cc(C)no4)ncnc32)[C@H](O)[C@@H]1N`, the outcome in [1], in assay [2], in [3], in assay [4], in assay [5] and in assay [6] was inactive. Moreover, the outcome in assay [7], in assay [8], in assay [9] and in assay [10] was inactive.

`NC(=O)Cn1c(=O)cc(CCN2CCN(c3nccc4sccc34)CC2)c2ccc(F)cc21`: the outcome in assay [1], in assay [2], in assay [3], in [4], in assay [5] and in [6] was inactive. For the same molecule, the result in assay [7], in assay [8], in assay [9] and in [10] was inactive.

Turning to `CCCCOC(=O)CCCCCCCCC(=O)OCCCC`, the outcome in assay [1], in assay [2], in [3], in assay [4], in assay [5] and in [6] was inactive. For the same molecule, the result in assay [7], in assay [8], in [9] and in assay [10] was inactive.

Regarding `CC(=O)OC/C=C(\C)CCC=C(C)C`, the result in assay [1], in assay [2], in assay [3], in assay [4], in assay [5] and in [6] was inactive. The result in [7], in [8], in assay [9] and in assay [10] was inactive.

As to `CN1CCCC1=O`, the result in [1], in [2], in assay [3], in assay [4], in [5] and in assay [6] was inactive. The result in assay [7], in assay [8], in assay [9] and in assay [10] was inactive.

As to `CC1(C)NC(=O)NC1=O`, the result in assay [1], in assay [2], in assay [3], in [4], in assay [5] and in assay [6] was inactive. In addition, the result in assay [7], in assay [8], in assay [9] and in [10] was inactive.

Turning to `CNCc1cc(F)ccc1Oc1ccc(Cl)c(Cl)c1`, the outcome in assay [1], in [2], in assay [3], in assay [4], in assay [5] and in [6] was inactive. The result in assay [7], in assay [8], in [9] and in assay [10] was inactive.

With `CC1=C(/C=C/C(C)=C/C=C/C(C)=C/CO)C(C)(C)CCC1`, the AC50 in assay [1] was 37.8 µM (active); in assay [3], 27 µM (active); in assay [5], 20.9 µM (active); in assay [6] it was 20.9 µM (active); in assay [8], 31.4 µM (active). Further, the outcome in [2], in [4], in [7], in [9] and in assay [10] was inactive.

On to `c1cc(-c2ccncc2)ccn1`, for which the result in assay [1], in assay [2], in assay [3], in [4], in [5] and in [6] was inactive. For the same molecule, the result in [7], in assay [8], in assay [9] and in [10] was inactive.

`CN1CCN(Cc2cc(-c3ccc4[nH]c(=O)oc4c3)co2)[C@@H](c2ccc(F)cc2)C1`: the AC50 was 17.6 µM (active) in [1] and 11.8 µM (active) in [6]. For the same molecule, the outcome in assay [2], in [3], in assay [4], in assay [5], in [7] and in assay [8] was inactive. In addition, the outcome in assay [9] and in assay [10] was inactive.

On to `OC[C@@H](O)[C@@H](O)[C@H](O)[C@H](O)CO`, for which the outcome in [1], in assay [2], in assay [3], in [4], in assay [5] and in assay [6] was inactive. Also, the outcome in [7], in assay [8], in assay [9] and in assay [10] was inactive.

As to `Cc1nc(C)nc(N2C[C@@H](C)N(c3ccnc([C@@H](C)O)n3)[C@@H](C)C2)n1`, the outcome in [1], in [2], in [3], in assay [4], in [5] and in assay [6] was inactive. Besides, the result in [7], in assay [8], in [9] and in assay [10] was inactive.

In the case of `C1CCC(SSC2CCCCC2)CC1`, the AC50 was 32.2 µM (active) in assay [1], 38.4 µM (active) in assay [5], 30.8 µM (active) in assay [6] and 30 µM (active) in assay [8]. In addition, the outcome in assay [2], in [3], in assay [4], in [7], in [9] and in assay [10] was inactive.

With `CCCCCCOCCO`, the result in assay [1], in assay [2], in assay [3], in [4], in [5] and in assay [6] was inactive. For the same molecule, the outcome in assay [7], in [8], in assay [9] and in assay [10] was inactive.

Turning to `CCCCCCCCCCCCCCCCCC(=O)O`, the outcome in assay [1], in [2], in [3], in assay [4], in assay [5] and in [6] was inactive. Moreover, the result in assay [7], in [8], in assay [9] and in assay [10] was inactive.

Consider `CCCCCCCC=O`, for which the outcome in assay [1], in assay [2], in [3], in assay [4], in assay [5] and in assay [6] was inactive. Moreover, the result in [7], in assay [8], in assay [9] and in assay [10] was inactive.

Take `CC(=O)Oc1ccccc1C(=O)O`: the outcome in [1], in assay [2], in [3], in assay [4], in assay [5] and in assay [6] was inactive. Moreover, the result in assay [7], in [8], in [9] and in assay [10] was inactive.

With `Cc1ccc(N(C)C)cc1`, the outcome in [1], in assay [2], in [3], in [4], in assay [5] and in assay [6] was inactive. Also, the outcome in [7], in assay [8], in assay [9] and in [10] was inactive.

In the case of `C[C@]12C=CC(=O)C=C1CC[C@@H]1[C@@H]2C(=O)C[C@@]2(C)[C@H]1CC[C@]2(O)C(=O)CO`, the outcome in assay [1], in [2], in assay [3], in assay [4], in assay [5] and in assay [6] was inactive. Also, the result in assay [7], in assay [8], in [9] and in assay [10] was inactive.
